# Screening results from PubChem.
# A selection: hits, their analogues and other compounds. The true share with any hit is near 1.8%.
# RN4220 kill: S. aureus RN4220 growth inhibition | OD600, 16 h | inhibition, % (no concentration beside the values) | 330,000 tested, 0.33% active | AID 1259311; in the data active = inhibition above about 85%;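 note: plate controls were untreated cells for no effect and reference antibiotic for full effect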
# DUSP3 inh: inhibitors of human VHR1 phosphatase (DUSP3). AID 1654. 290,000 tested, 0.52% active. P51452. inhibition, % at 13.3 µM. recombinant VHR phosphatase, pNPP absorbance; in the data active = inhibition above about 50%
# ugtP null kill: compounds lethal to S. aureus RN4220 ugtP deletion mutant. OD600 growth, 16 h. growth inhibition, % (no concentration beside the values). 330,000 tested, 0.54% active; in the data active = growth inhibition above about 68%;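 note: plate controls were untreated wells for no effect and antibiotic for full effect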
# PrPC surface inh: inhibitors of human cell surface prion protein PrPC. inhibition, % at 13.8 µM. AID 720596. 370,000 tested, 0.43% active. TR-FRET read-out; in the data active = inhibition above about 24%; note: 0% = median of the test wells and 100% = reference compound wells
# PfHsp40 rescue: compounds rescuing yeast from Plasmodium falciparum HSP40 toxicity; S. cerevisiae expressing PfHsp40, growth rescue, ATP luminescence; growth rescue, % at 12.5 µM; 340,000 tested, 0.68% active; in the data active = growth rescue above about 28%, passing the limit was not always enough;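 note: yeast W303a lacking pdr1 and pdr3 grown in galactose medium; growth measured after three days at 30 °C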
# PrPC TRFRET cf: confirmation of inhibitors of cell surface human prion protein | shares compounds with PrPC surface inh | 1,500 tested, 65% active | cell surface PrPC level, TR-FRET | AID 743200 | inhibition, % at 13.8 µM; in the data active = inhibition above about 25%
# LD9 cytotox: counter-screen for PrPc inhibitors: cytotoxicity in LD9 cells | shares compounds with PrPC surface inh | luminescence viability | inhibition, % at 13.8 µM | 1,500 tested, 29% active; in the data active = inhibition above about 9.5%
# * marks the source's active call; other numbers are inactive results; nt = no result shown.
SMILES,RN4220 kill,DUSP3 inh,ugtP null kill,PrPC surface inh,PfHsp40 rescue,PrPC TRFRET cf,LD9 cytotox
COc1ccc(Cl)cc1C(=O)Nc1ccc(NC(C)=O)cc1,0.2,-14.9,-1.5,-1.1,-1.3,nt,nt
Cc1ccc(C(=O)ON=Cc2ccc(N3CCCCC3)c([N+](=O)[O-])c2)cc1,4.8,nt,4.5,nt,nt,nt,nt
Cc1cccc(CS(=O)(=O)c2ncc(Cl)c(C(=O)NCc3ccccc3)n2)c1,31.9,16.5,58.6,25.9*,1.3,5.4,45.7*
CC(=NNC(=O)c1ccccc1)c1c(C)[nH]n(-c2ccccc2)c1=O,7.5,nt,-6.5,nt,nt,nt,nt
Cc1ccc(C(=O)Nc2ccc3cn[nH]c3c2)cc1S(=O)(=O)N1CCCCC1,0.4,6.5,-10.0,25.6*,14.4,18.1,0.5
O=C1NC(=O)/C(=C/c2ccc(-c3cc(C(=O)O)ccc3Cl)o2)S1,6.0,7.9,3.5,-8.8,-0.6,nt,nt
CN1CC2C3C(=O)N(Cc4ccccc4)C(=O)C3[C@](Cc3ccccc3)(C1=O)N2C(=O)c1ccccc1 (stereo not given in full),6.0,nt,3.3,nt,nt,nt,nt
CCOC(=O)NC(=O)CSc1cc(C)c2cc(C)cc(C)c2n1,6.2,19.9,4.6,42.3*,-1.5,57.5*,-2.3
O=C(NC(Cc1ccccc1)C(=O)O)C(=Cc1ccc(F)cc1)NC(=O)c1ccccc1 (stereo not given),11.5,nt,-1.2,nt,nt,nt,nt
C[C@@H]1CC=C[C@H]2[C@H]1C(=O)N(Cc1ccccc1)[C@H]2c1ccc2ccccc2c1Br,nt,27.1,nt,41.6*,-0.7,50.3*,-2.6
Cc1nc2c(Br)cc(Br)cc2cc1O,35.1,-11.1,36.0,102.9*,0.7,107.5*,-7.5
CC(C)c1nc(SCC(=O)Nc2ccc(N(C)C)cc2)c2ccccc2n1,8.8,36.4,4.0,79.0*,0.2,93.3*,-5.1
Cn1cccc1C=NNC(=O)c1cc2ccccc2cc1O,3.5,nt,8.4,nt,nt,nt,nt
Fc1ccc(-[n+]2nc(Nc3ccccc3)sc2-c2c(Cl)cccc2Cl)cc1,nt,12.7,nt,1.7,0.1,nt,nt
COc1ccc(C=NNC(=O)c2cccc([N+](=O)[O-])c2)cc1OS(=O)(=O)c1ccccc1,-0.1,nt,-10.2,nt,nt,nt,nt
Cc1cc(C)nc(NS(=O)(=O)c2ccc(NC(=O)CSc3nc(-c4ccccc4)c(C#N)c(=O)[nH]3)cc2)n1,6.4,28.3,12.1,50.0*,2.0,72.2*,-2.4
Cc1cc2cc(CNC(=O)c3ccc4c(c3)OCO4)ccc2n1C,6.0,-8.7,-3.7,53.0*,1.4,10.2,-1.5
CCOC(=O)c1c(NC(=O)CSc2nnc(Cc3ccccc3)o2)sc(C(C)=O)c1C,12.7,12.9,35.4,26.9*,0.9,20.6,5.9
O=C(Nc1ccc2c(c1)OCO2)c1cc(-c2cccc(O)c2)on1,-3.8,23.1,-15.9,17.0,-0.2,nt,nt
CC(C)Cc1cc(C(=O)Nc2ccc3c(c2)OCO3)no1,9.2,2.4,11.0,31.1*,1.8,29.2*,-1.6
O=C(Nc1ccc(OC(F)F)cc1)Nc1cccc(C(F)(F)F)c1,81.8,-14.9,90.1*,34.8*,0.2,23.0,21.6*
Cc1cc2cc(CNC(=O)Nc3ccc(Cl)c(Cl)c3)ccc2n1C,-16.1,12.0,-5.6,32.7*,0.4,22.3,-8.0
C#CCNC(=O)C1=CC(c2ccc(C#C)cc2)CC(OCCCCO)O1 (stereo not given),-0.4,nt,-6.6,nt,nt,nt,nt
CC(=O)OC1C(=O)[C@]2(C)C(O)CC3OC[C@@]3(OC(C)=O)C2C(OC(=O)c2ccccc2)[C@]2(O)CC(OC(=O)C(O)C(NC(=O)c3ccccc3)c3ccccc3)C(C)=C1C2(C)C (stereo not given in full),2.2,nt,1.5,nt,nt,nt,nt
CC1NC(=O)C(CC(N)=O)NC(=O)c2cc([N+](=O)[O-])cc(I)c2OCCC(C(=O)NC(CC(=O)O)C(N)=O)NC1=O (stereo not given),5.1,nt,3.4,nt,nt,nt,nt
SMILES,RN4220 kill,DUSP3 inh,ugtP null kill,PrPC surface inh,PfHsp40 rescue,PrPC TRFRET cf,LD9 cytotox
CCOc1ccc(C=NNC(=O)c2cccc3ccccc23)c(OCC)c1,3.2,nt,-1.2,nt,nt,nt,nt
CC(=O)c1cccc(OCc2cc(C(=O)N(C)C(C)c3ccccn3)no2)c1 (stereo not given),3.4,17.5,2.6,-2.5,0.8,nt,nt
Cn1c(=O)c2cc(NC(=O)CCc3ccc4c(c3)OCO4)ccc2n1Cc1ccc(F)cc1,nt,nt,nt,31.4*,nt,18.6,5.7
COc1ccc(/C=C(\NC(=O)c2cccs2)C(=O)Nc2ccccc2C)cc1OC,1.8,-7.4,13.6,-10.9,-0.9,nt,nt
O=C(NCCN1CCOCC1)Nc1ccc(Cl)cc1,6.4,-11.0,-2.4,0.6,-0.8,nt,nt
COc1ccc2c(c1)C(=O)N1[C@H]3c4cc(C)ccc4OC[C@@H]3[C@H](c3ccccc3)[C@]1(C)C(=O)N2,nt,nt,nt,33.7*,2.7,23.4,-5.8
CC(C)(C)n1c(O)c(C=Nc2ccc3c(c2)CCC3)c(=O)[nH]c1=O,16.8,-18.3,15.4,29.3*,-1.1,3.3,-4.0
Cc1ccc2c(c1)[C@H]1[C@H](CO2)[C@H](c2ccccc2)[C@]2(C)C(=O)Nc3ccc(Cl)cc3C(=O)N12,nt,nt,nt,24.8*,-0.7,14.2,-7.3
O=C(O)C=CC(=O)NCCC1=CCCCC1,7.6,nt,1.4,nt,nt,nt,nt
CN(C)c1ccc(/C=C/c2cccc[n+]2[O-])cc1,nt,17.2,nt,-10.2,0.8,nt,nt
Cc1cccc(C)c1-n1c(SCC(=O)N2CC(=O)Nc3ccccc32)nc2ccccc2c1=O,1.2,2.6,9.8,26.8*,1.7,18.2,0.5
O=[N+]([O-])c1ccc(Cl)c(C=NN2CCN(c3ccccc3)CC2)c1,0.0,nt,-27.5,nt,nt,nt,nt
O=C(Nc1ccc(S(=O)(=O)C(F)F)cc1)c1cccc(S(=O)(=O)N2CCOCC2)c1,-5.3,-1.5,3.6,28.6*,-0.7,16.2,15.8*
COC(=O)c1cc(C)sc1NC(=O)C1CC=CCC1C(=O)O (stereo not given),4.9,-9.9,-4.9,34.7*,0.3,43.9*,-2.9
C[n+]1ccc(C=NNc2nc(Cl)c(C#N)c(Cl)c2Cl)cc1,1.0,nt,7.8,nt,nt,nt,nt
CCS(=O)(=O)c1ncc(Cl)c(C(=O)Nc2ccc(S(=O)(=O)N(C)c3ccccc3)cc2)n1,nt,38.3,nt,88.9*,2.5,102.2*,96.7*
O=C1CCCN1c1ncc(S(=O)(=O)c2ccc([N+](=O)[O-])cc2)s1,72.0,-2.4,75.3,-14.1,0.8,nt,nt
Cc1cc(C)nc(NC(=O)c2ccc(COc3ccccc3Cl)cc2)c1,10.1,20.4,13.3,27.0*,2.6,23.7,-1.7
Cc1ccc(CS(=O)Cc2ccc(C(=O)N3CCN(c4ccccc4)CC3)o2)cc1 (stereo not given),-2.9,-31.1,33.2,1.5,-0.5,nt,nt
Cc1sc2ncnc(Sc3ccccc3C(=O)O)c2c1C,2.2,-12.7,3.2,93.6*,-0.3,120.6*,-0.8
CCSc1nnc2ccc(-c3ccc(C)cc3)nn12,4.7,14.2,2.4,42.3*,0.7,-12.4,-8.3
Clc1ccc(-c2n[nH]c3c2CCCC3)cc1,-3.7,19.7,3.5,-6.3,-0.7,nt,nt
N=c1c2c(-c3ccccc3)c(-c3ccccc3)n(Cc3ccco3)c2ncn1CCCO,-4.5,-11.5,12.8,-3.7,nt,nt,nt
